Unmarked numbers belong to inactive results. How the calls were made is not given here.
biological target: Pantothenate synthetase (Mycobacterium tuberculosis (strain ATCC 25618 / H37Rv)) (UniProt P9WIL5); assay: Coupled enzyme confirmation of inhibitors against recombinant Mtb PanC (AID 375); conditions: coupled enzyme assay; at 10 µM, stronger effect = higher value;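 further: 0% = full reaction with vehicle and 100% = no enzyme background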
Sequence (P9WIL5 whole entry, looked up): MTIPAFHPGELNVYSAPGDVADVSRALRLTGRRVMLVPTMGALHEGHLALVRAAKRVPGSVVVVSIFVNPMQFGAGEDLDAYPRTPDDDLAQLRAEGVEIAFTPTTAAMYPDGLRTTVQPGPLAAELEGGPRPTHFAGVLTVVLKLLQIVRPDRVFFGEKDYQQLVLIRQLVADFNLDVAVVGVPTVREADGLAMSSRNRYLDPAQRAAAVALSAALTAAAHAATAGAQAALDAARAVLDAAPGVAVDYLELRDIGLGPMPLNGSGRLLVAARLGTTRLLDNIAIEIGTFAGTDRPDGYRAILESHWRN

Row | SMILES | inhibition [%]
1 | C=C(C)Cn1c(-c2ccccc2)nc2ccccc21 | 0
2 | CC1=Nn2c(nnc2-c2cc(-c3ccccc3)n[nH]2)SC1 | 0
3 | CC(=O)NC(C)C(=O)OCc1ccc(Cl)cc1Cl (stereo not given) | 0
4 | COc1ccc(-c2cc(C(F)(F)F)nc(SCC(=O)NCc3ccco3)n2)cc1OC | 3
5 | CCc1c(C)n([O-])c2c([n+]1=O)CCC2 | 0
6 | Cc1cc(C)c2c(n1)nn1c(N3CCN(c4ccccc4C)CC3)cc(C)nc21 | 4
7 | O=C(CSc1ncnc2ccccc12)NCCCO | 0
8 | Cc1cc(Cl)c(S(=O)(=O)N2CCN(c3ccc(F)cc3)CC2)cc1OCC(N)=O | 0
9 | CN1CCN(C(=O)c2ccc3c(=O)n(CCc4ccccc4)c(=S)[nH]c3c2)CC1 | 0
10 | Cc1cc(C(=O)CSc2nc3ccccc3[nH]2)c(C)n1C | 12
11 | CC(NC(=O)c1ccc2c(c1)OCO2)C(c1cccs1)N1CCOCC1 (stereo not given) | 9
12 | CCOc1ccc(C2C(C#N)=C(N)Oc3cc(C)n(CCN(C)C)c(=O)c32)cc1OCC (stereo not given) | 0
13 | COc1ccc(S(=O)(=O)NCc2ccc3c(c2)OCO3)cc1C(=O)O | 5
14 | Cc1cccc(-n2nnc(C(=O)NCc3ccccc3)c2N)c1 | 0
15 | Cc1cc(C)n(CCCNC(=O)c2ccc3c(c2)NC(=O)CS3)n1 | 0
16 | COc1ccc(C(=O)N2CCN(S(=O)(=O)c3cc(Cl)ccc3OC)CC2)cc1 | 5
17 | O=c1[nH]c2ccc(S(=O)(=O)N3CCN(C4CCCCC4)CC3)cc2[nH]c1=O | 1
18 | Cc1cccc(Cc2c(C)nc3nc(SCC(=O)NCc4ccco4)nn3c2C)c1 | 2
19 | c1ccc2c(c1)C(=Nn1cnnc1)c1ccccc1-2 | 0
20 | COc1ccc(S(=O)(=O)NCC(c2cccnc2)N2CCN(C)CC2)cc1C (stereo not given) | 0

Row | SMILES | inhibition [%]
21 | Cc1c(NC(=O)c2cnn3c2NC(c2ccco2)CC3C(F)(F)F)c(=O)n(-c2ccccc2)n1C (stereo not given) | 9
22 | COc1cc(NC(=O)Nc2cccc(Cl)c2)c(OC)cc1NC(=O)CN1CCCCC1 | 2
23 | COc1cccc(C(=O)Nc2ccc(N(C)C)cc2)c1OC | 8
24 | CC(C)(C)n1nnnc1C(c1cccc(C#N)c1)N1CCC(Cc2ccccc2)CC1 (stereo not given) | 2
25 | O=C(Nc1ccc2c(c1)OCCO2)c1cnc2n(c1=O)CCS2 | 0
26 | Cc1nc2cc(CO)ccc2n1C | 4
27 | CC1CCCC(C(=O)OCc2ccccc2)N1 (stereo not given) | 0
28 | C=CCn1c(COc2ccc(CC)cc2)nnc1SC/C(O)=C(\C#N)c1nc2ccccc2[nH]1 | 5
29 | Cc1ccc(C2=N/C(=C/N3CCOCC3)C(=O)O2)cc1 | 1
30 | O=C(NCCC1=CCCCC1)C1CCN(S(=O)(=O)c2cccc3nsnc23)CC1 | 10
31 | CCOn1c(=O)c(=O)n(OCc2ccccc2)c2ccccc21 | 0
32 | Cc1nc2scc(-c3cccs3)c2c(=O)n1-n1cccc1 | 4
33 | O=C(CCN1C(=O)C2C3C=CC(C3)C2C1=O)NC1CCCc2ccccc21 (stereo not given) | 1
34 | Cc1cnc(C(=O)NCCc2ccc(S(=O)(=O)NC(=O)NC3CCCCC3)cc2)cn1 | 5
35 | COC(=O)C1=C(N)Oc2cc(C)[nH]c(=O)c2C1c1ccncc1 (stereo not given) | 0
36 | CC(C)(C)NC(=O)C(c1ccco1)N(C(=O)Cn1nnc(-c2ccc(F)cc2)n1)c1ccccc1F (stereo not given) | 5
37 | CCCC(=O)Nc1ccccc1-c1nnn(CC(=O)Nc2ccc(OC)cc2)n1 | 0
38 | Cc1ccc2[nH]c(=O)c(CN(Cc3ccc4c(c3)OCO4)Cc3nnnn3Cc3ccco3)cc2c1 | 0
39 | Cc1cnn(Cc2ccccc2)c1N | 3
40 | COc1ccc(C2C(C(=O)N3CCC(C)CC3)c3ccccc3C(=O)N2C)cc1 (stereo not given) | 0
